{"source": "ChEMBL document CHEMBL3988442", "about": "“University of Dundee, Small-Polar-MMV Screening Library” (2021)", "note": "Hit rate of the full screen: of about 48,000 compounds, about 13,000 (27%) showed an effect of 50% or more. The list shows a part of the results."}
{"system": "Wolbachia pipientis", "experiment": "Anti-Wolbachia Cell-Based Screen", "type": "functional", "design": "scale not given: in the data most compounds retested in dose-response had high values", "conditions": "5 µM", "units": {"Percent Effect": "%"}}
{"smiles": "CC1(C)CC(N(Cc2ccccc2)Cc2cccnc2)CC(C)(C)N1.O=C(O)CC(O)(CC(=O)O)C(=O)O", "Percent Effect": 31.11}
{"smiles": "O=C(Cc1cccc(F)c1)N1CCCCC1c1ccn2ccnc2n1", "note": "(stereo unspecified)", "Percent Effect": 7.751}
{"smiles": "Cc1oc(-c2cccs2)nc1C(=O)N1CCCC1Cn1cccn1", "note": "(stereo unspecified)", "Percent Effect": 103.5}
{"smiles": "Cc1nc(CNC(=O)NCC(F)(F)F)oc1C", "Percent Effect": 5.267}
{"smiles": "CC(=O)N1CCCN(C(=O)c2cnn(-c3ccccc3Cl)c2)CC1", "Percent Effect": 140}
{"smiles": "CCCS(=O)(=O)NCCc1ncc(C)s1", "Percent Effect": 113.4}
{"smiles": "O=C(c1cccc(CN2CCCC2)c1)N1CCCC(n2cncn2)C1", "note": "(stereo unspecified)", "Percent Effect": -4.839}
{"smiles": "CS(=O)(=O)N1CCN(C(=O)CCC2CCCO2)CC1", "note": "(stereo unspecified)", "Percent Effect": 1.133}
{"smiles": "CN(Cc1nc(Cc2cccc(F)c2)no1)C1CCOCC1", "Percent Effect": 108}
{"smiles": "CCc1nnc2n1CCN(C(=O)c1cc3ccc(F)cc3nc1C)C2", "Percent Effect": 4.903}
{"smiles": "Cc1ccc(CN2CC[C@H](c3nc4cccc(C(N)=O)c4[nH]3)C2)cc1", "Percent Effect": -7.444}
{"smiles": "Cc1cc(C)nc(CNC(=O)C(c2cccnc2)N2CCOCC2)n1", "note": "(stereo unspecified)", "Percent Effect": 12.66}
{"smiles": "Cc1nn(C)c(C)c1CN(C)C(=O)c1cccc(CCC(C)(C)O)c1", "Percent Effect": -10.94}
{"smiles": "Cc1nn(C)c(Cl)c1C1CCCN1C(=O)c1ccc2nncn2c1", "note": "(stereo unspecified)", "Percent Effect": -0.8221}
{"smiles": "CC(C)n1nc2c(cc1=O)CN(Cc1nc(-c3ccco3)no1)CC2", "Percent Effect": -11.95}
{"smiles": "Cc1cccc(N2CCC3(CCCN3Cc3cn(C)nc3C)CC2)n1", "Percent Effect": -1.763}
{"smiles": "CN(CCCNc1cc(N2CCCC2CO)ncn1)S(C)(=O)=O", "note": "(stereo unspecified)", "Percent Effect": -14.7}
{"smiles": "COc1ccccc1C(O)Cn1cc(C(=O)NCc2ccco2)nn1", "note": "(stereo unspecified)", "Percent Effect": -0.6679}
{"smiles": "c1ccc(Cc2noc(-c3ccc(NCC4CCCOC4)nc3)n2)cc1", "note": "(stereo unspecified)", "Percent Effect": 130.1}
{"smiles": "CC(OCC(F)(F)F)C(=O)NCc1ccc(-n2cncn2)nc1", "note": "(stereo unspecified)", "Percent Effect": 6.097}
{"smiles": "CCN(CC)C(CNCc1ccc(C)o1)c1ccco1", "note": "(stereo unspecified)", "Percent Effect": 6.767}
{"smiles": "CCCN(Cc1cnn(C)c1)S(=O)(=O)c1ccc(F)c(C#N)c1", "Percent Effect": 88.2}
{"smiles": "CC(C)c1nc(C2CCCN(c3cnc4ccccc4n3)C2)no1", "note": "(stereo unspecified)", "Percent Effect": 3.044}
{"smiles": "CN(C)CC1(O)CCCN(C(=O)c2ccccc2-n2cccn2)C1", "note": "(stereo unspecified)", "Percent Effect": -10.31}
{"smiles": "COc1ccc(N2CCN(C(=O)OC(C)(C)C)C(C(=O)O)C2)cc1", "note": "(stereo unspecified)", "Percent Effect": 126.2}
{"smiles": "CC(C)[C@@H]1CN(CC(=O)NCc2ccco2)C[C@H]1NS(=O)(=O)N(C)C", "Percent Effect": -2.04}
